{"source": "PubChem BioAssay (EPA / NIEHS)", "note": "The source made the active and inactive calls. Rule for the calls: active = hit-call score of the fitted dose curve at least 0.9, where 1 is the maximum; inactive = score below 0.9."}
{"read-out": "Hypoxia-inducible factor 1-alpha (Homo sapiens) (UniProt Q16665)", "assay": "LTEA_HepaRG_HIF1A: Life Technologies and Expression Analysis (LTEA) Assay for Hypoxia-inducible factor 1 (HIF1A) Trancription factor using HepaRG (AID 2283503);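 note: HIF1A transcript by TaqMan qRT-PCR normalized to ACTB GAPDH and POLR2A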", "conditions": "mRNA level, 48 h; actives raise or lower the signal", "protocol": "LTEA_HepaRG is a cell based, multiplexed-readout assay that uses HepaRG, a human liver cell line, with measurements taken at 48 hours after chemical dosing on a 96-well plate.LTEA_HepaRG_HIF1A is one of 102 assay component(s) measured in the LTEA HepaRG cell culture assay. It is a marker of Cell proliferation, survival, death.Data from the assay component LTEA_HepaRG_HIF1A was analyzed into 1 endpoint. This assay endpoint, LTEA_HepaRG_HIF1A, was analyzed with bidirectional fitting relative to DMSO as the negative control and baseline of activity. Using a type of inducible reporter, measures of mRNA induction for gain or loss-of-signal activity can be used to understand regulation of transcription factor activity. To generalize the intended target to other relatable targets, this assay endpoint is annotated to the dna binding intended target family, where the subfamily is basic helix-loop-helix protein.\nA total of 1060 chemcials from the ToxCast library were tested in eight-point concentration-response experiments. Cell culture and cytotoxicity assays were conducted at Thermo Fisher Scientific's Custom Services facility (Madison, WI). A single lot of human HepaRG cells (Thermo Fisher Scientific, Frederick, MD) was used for the cell culture experiments. 96-well format collagen type I coated plates of human HepaRG cells were prepared using established methods. Briefly, cryopreserved HepaRG cells were thawed, plated at a density of approximately 100,000 cells/well in HepaRG Thaw, Plate, and General Purpose media (HPRG770, Thermo Fisher Scientific), and incubated for 48 hours. 0.5% DMSO was selected as vehicle control to balance the requisite need of DMSO in HepaRG cultures to maintain differentiation (for example, baseline metabolism, proportions of hepatocytes vs. cholangiocytes), while enabling further hepatic receptor pathway activation (for example, PXR and CAR) in response to chemical exposure. 48 hours after plating, the culture medium was replaced with HepaRG Serum-Free Incudtion Media. Cells were exposed to each test chemical in duplicate and maintained in CO2 incubators for another 48 hours. Chemical plates were thawed to room temperature and 200x concentrations of treatment groups were prepared. 8-point conentration-reponse curves were made with the highest exposure at 100 uM, followed by half-log dilutions, all in 0.5% DMSO. Each test plate contained variouse controls, induction positive controls (1mM phenobarbital), cytotoxicity positive controls ([…] aflatoxin B1), vehicle controls (0.5% DMSO), and total lysis controls (0.5% DMSO). Cell morphology images were taken using an Essen IncuCyte FLR automated microscope, with six 96-well plates imaged in about 24 minutes. Images were captured and exported and JPEG files. Spent culture media was transfered to black-well plates for the LDH assay, and remaining media was sorted at -80 C for later use. Cells were treated with RLT buffer and frozen until shipped for gene expression analysis. Total RNA was isolated from the cell suspension in 75 uL of Buffer RLT (Qiagen, Germantown, MD 20874) by Quintiles/Expression Analysis (Durham, NC) using a custom isolation procedure. Total RNA from each plate well was transferred to a preamplification plate. Fluidigm's 96.96 Dynamic ArrayTM (Fluidigm, Amsterdam, the Netherlands) technology was used for gene expression analyses by quantitative reverse transcription polymerase chain reaction (qRT-PCR, performed by Quintiles/Expression Analysis, Durham, NC)89. Standard TaqManTM Assays (Applied Biosystems/ThermoFisher Scientific, Foster City, CA) were used to assess the expression of 93 genes selected based on their selectivity and sensitivity to important hepatic receptors known to be modulated by environmental chemicals; importance in human hepatocyte functionality; and hepatotoxicity. […]"}
{"smiles": "CN(C)C(=O)Nc1ccc(Cl)cc1", "outcome": "inactive"}
{"smiles": "CCNS(=O)(=O)C(F)(F)C(F)(F)C(F)(F)C(F)(F)C(F)(F)C(F)(F)C(F)(F)C(F)(F)F", "outcome": "inactive"}
{"smiles": "ClCCOCCCl", "outcome": "inactive"}
{"smiles": "CC(C)(C)C(O)(CCc1ccc(Cl)cc1)Cn1cncn1", "note": "(stereo not given)", "outcome": "inactive"}
{"smiles": "CCN(CC)N=O", "outcome": "inactive"}
{"smiles": "C1=Cc2cccc3cccc1c23", "outcome": "inactive"}
{"smiles": "c1ccc2c(c1)-c1cccc3cccc-2c13", "outcome": "inactive"}
{"smiles": "CC(C)N(Cc1ccccc1)C(=O)C(C)(C)C", "outcome": "inactive"}
{"smiles": "O=[N+]([O-])c1ccc(Oc2ccc(Cl)cc2Cl)cc1", "outcome": "inactive"}
{"smiles": "CCC[CH2][Sn]([Cl])([CH2]CCC)[CH2]CCC", "AC50": "2.07 µM (active)"}
{"smiles": "C[C@]12C=CC3=C4CCC(=O)C=C4CC[C@H]3[C@@H]1CC[C@@H]2O", "outcome": "inactive"}
{"smiles": "Brc1ccc(Oc2ccccc2)cc1", "outcome": "inactive"}
{"smiles": "Cc1ccc(N=C=O)cc1N=C=O", "outcome": "inactive"}
{"smiles": "CCCCCCCCOC(=O)c1ccc(C(=O)OCCCCCCCC)c(C(=O)OCCCCCCCC)c1", "outcome": "inactive"}
{"smiles": "CCC(C)c1ccc(O)cc1", "note": "(stereo not given)", "outcome": "inactive"}
{"smiles": "c1ccc(C2CO2)cc1", "note": "(stereo not given)", "outcome": "inactive"}
{"smiles": "COP(=S)(OC)SCN1C(=O)c2ccccc2C1=O", "outcome": "inactive"}
{"smiles": "Clc1ccc(C(c2ccc(Cl)cc2)C(Cl)(Cl)Cl)cc1", "outcome": "inactive"}
{"smiles": "O=C(N[C@H](c1ccccc1)[C@@H]1CN2CCC1CC2)c1c(Cl)ccc(C(F)(F)F)c1Cl", "outcome": "inactive"}
{"smiles": "CS(=O)(=O)NC(=O)c1cc(Oc2ccc(C(F)(F)F)cc2Cl)ccc1[N+](=O)[O-]", "outcome": "inactive"}
{"smiles": "Cc1cccc(N)c1N", "outcome": "inactive"}
{"smiles": "CCCCC(CC)COC(=O)c1ccc(C(=O)OCC(CC)CCCC)c(C(=O)OCC(CC)CCCC)c1", "note": "(stereo not given)", "outcome": "inactive"}
{"smiles": "O=Cc1ccco1", "outcome": "inactive"}
{"smiles": "N#CC(Br)(Br)C(N)=O", "outcome": "inactive"}
{"smiles": "ClC1=C(Cl)C2(Cl)C3C(Cl)C=CC3C1(Cl)C2(Cl)Cl", "note": "(stereo not given)", "AC50": "33.8 µM (active)"}
{"smiles": "Clc1ccc(Cl)c(Cl)c1", "outcome": "inactive"}
{"smiles": "OCCCl", "outcome": "inactive"}
{"smiles": "OCCCBr", "outcome": "inactive"}
{"smiles": "ClC1=C(Cl)[C@]2(Cl)[C@H]3[C@H]([C@@H]4C=C[C@H]3C4)[C@@]1(Cl)C2(Cl)Cl", "outcome": "inactive"}
{"smiles": "CC(C)(C)OOC(C)(C)CCC(C)(C)OOC(C)(C)C", "outcome": "inactive"}
{"smiles": "CC(C)(C)OOC(=O)c1ccccc1", "outcome": "inactive"}
{"smiles": "Nc1ccc(Cc2ccc(N)cc2)cc1", "outcome": "inactive"}
{"smiles": "Nc1ccc(N=Nc2ccccc2)cc1", "outcome": "inactive"}
{"smiles": "Cc1ccc(N)c(N)c1", "outcome": "inactive"}
{"smiles": "CCCCCOC(=O)c1ccccc1C(=O)OCCCCC", "outcome": "inactive"}
{"smiles": "CCCCCCCCn1sccc1=O", "outcome": "inactive"}
{"smiles": "Nc1ccc(Cl)cc1N", "AC50": "19.7 µM (active)"}
{"smiles": "Oc1ccc2ccc3cccc4ccc1c2c34", "outcome": "inactive"}
{"smiles": "O=P(OCCCl)(OCCCl)OCCCl", "outcome": "inactive"}
{"smiles": "OCCOCCO", "outcome": "inactive"}
